Data: article PMC5540273 (PLoS ONE, 2017)

test system: CSK; conditions: concentration: 1 μM, replicates: in singlicate; n = 1
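Also: KINOMEscan kinase panel screen.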

Question: How did the “%Inh” value turn out when `Clc1cc(Nc2ncnc3cc[nH]c23)ccc1OCc1ccccn1` was run?
Answer: Its value is 17%.

Question: `O=C(Nc1ccccc1F)NC1CCN(c2ccnc(Nc3ccc(F)cc3)n2)C1` (stereo not drawn) [GSK1379722] was tested. Which “%Inh” value did it give?
Answer: The value was 0%.

Question: For `Cc1ccc(O)cc1Nc1cc(C(F)(F)F)nc2ccc(-c3ccncc3)cc12` [GW630823], which “%Inh” value is on record?
Answer: Its value is 0%.

Question: `C[C@@H]1CCN(C(=O)CO)C[C@@H]1N(C)c1ncnc2[nH]ccc12` was tested. Which “%Inh” value did it give?
Answer: The value was 21%.

Question: How did the “%Inh” value turn out when `Cn1cc(-c2ccc3c(c2)CCN3C(=O)Cc2cccc(C(F)(F)F)c2)c2c(N)ncnc21` [GSK2606414] was run?
Answer: The value was 0%.

Question: `Cl.Cn1ccc(-c2cccc(Nc3ccnc4cc(-c5nccs5)ccc34)c2)n1` [GW525701] was tested. Which “%Inh” value did it give?
Answer: Its value is 0%.

Question: With `CCc1nc(-c2cccc(N(C)S(=O)(=O)c3ccccc3)c2)c(-c2ccnc(Nc3ccc(N4CCN(C(C)=O)CC4)nc3)n2)s1` [GSK1645895] as the compound, how does the “%Inh” value read?
Answer: The value was 50%.

Question: Which “%Inh” value does the source give for `CN1CCC(n2cnc(-c3ccc(F)cc3)c2-c2ccnc(NC3CCNCC3)n2)CC1` [SB-229482] here?
Answer: Its value is 0%.

Question: Which “%Inh” value does the source give for `Nc1nc(-c2cccnc2)c(-c2ccnc3ccccc23)s1` [GW684083] here?
Answer: Its value is 0%.

Question: With `O=C(CCO)NCCn1ccc2ncnc(Nc3ccc(Oc4cccc(C(F)(F)F)c4)c(Cl)c3)c21` as the compound, how does the “%Inh” value read?
Answer: Its value is 3%.

Question: For `O=C(NCCCN1CCCC1=O)c1cnc(NCc2cc(Cl)ccc2Cl)nc1NC1CCNCC1`, which “%Inh” value is on record?
Answer: Its value is 0%.

Question: How did the “%Inh” value turn out when `Fc1ccc(Nc2nccc(-c3c(-c4ccc(Cl)cc4)nn4ncccc34)n2)cc1F` [GW829058] was run?
Answer: Its value is 28%.

Question: For `c1ccc(-c2ccc3c(-c4ccnc(Nc5ccc6c(c5)OCCO6)n4)cnn3n2)cc1` [GW818941], which “%Inh” value is on record?
Answer: The value was 84%.

Question: With `O=C(Nc1ccccc1)Nc1ccc(Oc2ccc3nccn3n2)cc1` as the compound, how does the “%Inh” value read?
Answer: Its value is 0%.

Question: Which “%Inh” value does the source give for `CN1c2ccc(-c3ccc(C(=O)NCCO)cc3)cc2-c2[nH]ncc2S1(=O)=O` here?
Answer: Its value is 9%.

Question: `CSc1ccc(NC2=C(c3ccccc3Cl)C(=O)NC2=O)cc1` [SB-342411] was tested. Which “%Inh” value did it give?
Answer: The value was 7%.

Question: With `CS(=O)(=O)CCNCc1nc(-c2ccc3ncnc(Nc4ccc(OCc5cccc(F)c5)c(Cl)c4)c3c2)cs1.Cl` [GW583340] as the compound, how does the “%Inh” value read?
Answer: The value was 12%.

Question: How did the “%Inh” value turn out when `Cl.c1ccc(Cn2ccc3cc(Nc4ncnc5ccccc45)ccc32)cc1` [GW275568] was run?
Answer: The value was 20%.

Question: For `Nc1nccc2scc(-c3ccc4c(c3)CCN4C(=O)Cc3cc(F)ccc3F)c12` [GSK2587663], which “%Inh” value is on record?
Answer: The value was 0%.

Question: `Fc1cccc(COc2ccc(Nc3ncnc4sc(-c5ccc[nH]5)cc34)cc2Cl)c1` [GW707818] was tested. Which “%Inh” value did it give?
Answer: Its value is 13%.

Question: Which “%Inh” value does the source give for `Clc1ccc(-c2cc(-c3c[nH]nc3-c3ccccn3)ccn2)cc1` [GW681251] here?
Answer: Its value is 0%.

Question: For `Cc1cc(N2CCC(NS(=O)(=O)c3ccc(F)cc3)CC2)nc(Nc2cccc(C#N)c2)n1.O=C(O)C(F)(F)F` [GSK1653537], which “%Inh” value is on record?
Answer: Its value is 0%.

Question: How did the “%Inh” value turn out when `Cl.c1ccc(Cn2ncc3cc(Nc4ncnc5ccccc45)ccc32)cc1` [GW273749] was run?
Answer: Its value is 38%.

Question: Which “%Inh” value does the source give for `O=c1cc(N2CCOCC2)nc2n(Cc3cccc(Cl)c3)ccn12` [GSK2296823] here?
Answer: The value was 0%.

Question: With `COc1ccc(NC(=O)c2ccc(-c3cc(-c4nnc(C)o4)ccc3C)cc2)cc1` [GW595885] as the compound, how does the “%Inh” value read?
Answer: Its value is 0%.

Question: Which “%Inh” value does the source give for `Cc1ccc(NC(=O)c2cccc(C#N)c2)cc1-c1ccc(C(=O)Nc2ccncc2)cc1` [GSK1398463] here?
Answer: Its value is 0%.

Question: `FC(F)(F)c1ccc(-c2nn3ncccc3c2-c2ccnc(Nc3cccc(C(F)(F)F)c3)n2)cc1` [GW828205] was tested. Which “%Inh” value did it give?
Answer: The value was 0%.

Question: With `CCn1c(-c2ccncc2)nc2cnccc21` [SB-735216] as the compound, how does the “%Inh” value read?
Answer: Its value is 0%.

Question: For `CC(C)(C)OC(=O)NC1CCCN(c2cc(-c3ccc4c(N)n[nH]c4c3)nc(N)n2)C1` (stereo not drawn) [GSK2286096], which “%Inh” value is on record?
Answer: The value was 0%.

Question: How did the “%Inh” value turn out when `CNc1nccc(-c2c(-c3ccc(F)cc3)ncn2C2CCN(C)CC2)n1` [SB-222903] was run?
Answer: Its value is 0%.

Question: `CS(=O)(=O)CCNCc1ccc(-c2ccc3ncnc(Nc4ccc(OCc5ccccc5)c(Cl)c4)c3c2)o1.Cl` [GW574783] was tested. Which “%Inh” value did it give?
Answer: The value was 0%.

Question: With `COc1cc2c(Nc3cccc(NC(=O)c4ccccc4)c3)ncnc2cc1OCCCN1CCOCC1` [GSK223810] as the compound, how does the “%Inh” value read?
Answer: The value was 23%.

Question: How did the “%Inh” value turn out when `COc1ccc(NC(=O)Nc2ccc(C)c(-c3ccc(C(=O)Nc4ccncc4)cc3)c2)cc1` [GSK1398475] was run?
Answer: Its value is 0%.

Question: For `Oc1ccc2ncnc(Nc3ccc(OCc4ccccc4)cc3)c2c1` [GI262866], which “%Inh” value is on record?
Answer: Its value is 0%.

Question: Which “%Inh” value does the source give for `Fc1ccc(-c2ncn(CCCNCc3ccccc3)c2-c2ccncc2)cc1` here?
Answer: The value was 0%.

Question: Which “%Inh” value does the source give for `FC(F)(F)c1ccc(-c2cc(-c3c[nH]nc3-c3ccccn3)ccn2)cc1` [GW599550] here?
Answer: Its value is 0%.

test system: CSNK1A1L; conditions: concentration: 1 μM, replicates: in singlicate; n = 1

Question: Which “%Inh” value does the source give for `Clc1cc(Nc2ncnc3cc[nH]c23)ccc1OCc1ccccn1` here?
Answer: Its value is 1%.

Question: With `O=C(Nc1ccccc1F)NC1CCN(c2ccnc(Nc3ccc(F)cc3)n2)C1` (stereo not drawn) [GSK1379722] as the compound, how does the “%Inh” value read?
Answer: Its value is 0%.

Question: For `Cc1ccc(O)cc1Nc1cc(C(F)(F)F)nc2ccc(-c3ccncc3)cc12` [GW630823], which “%Inh” value is on record?
Answer: Its value is 23%.

Question: `C[C@@H]1CCN(C(=O)CO)C[C@@H]1N(C)c1ncnc2[nH]ccc12` was tested. Which “%Inh” value did it give?
Answer: The value was 0%.

Question: Which “%Inh” value does the source give for `Cn1cc(-c2ccc3c(c2)CCN3C(=O)Cc2cccc(C(F)(F)F)c2)c2c(N)ncnc21` [GSK2606414] here?
Answer: Its value is 14%.

Question: For `Cl.Cn1ccc(-c2cccc(Nc3ccnc4cc(-c5nccs5)ccc34)c2)n1` [GW525701], which “%Inh” value is on record?
Answer: The value was 5%.

Question: `CCc1nc(-c2cccc(N(C)S(=O)(=O)c3ccccc3)c2)c(-c2ccnc(Nc3ccc(N4CCN(C(C)=O)CC4)nc3)n2)s1` [GSK1645895] was tested. Which “%Inh” value did it give?
Answer: Its value is 0%.

Question: For `CN1CCC(n2cnc(-c3ccc(F)cc3)c2-c2ccnc(NC3CCNCC3)n2)CC1` [SB-229482], which “%Inh” value is on record?
Answer: Its value is 28%.

Question: Which “%Inh” value does the source give for `Nc1nc(-c2cccnc2)c(-c2ccnc3ccccc23)s1` [GW684083] here?
Answer: The value was 9%.

Question: `O=C(CCO)NCCn1ccc2ncnc(Nc3ccc(Oc4cccc(C(F)(F)F)c4)c(Cl)c3)c21` was tested. Which “%Inh” value did it give?
Answer: The value was 0%.

Question: How did the “%Inh” value turn out when `O=C(NCCCN1CCCC1=O)c1cnc(NCc2cc(Cl)ccc2Cl)nc1NC1CCNCC1` was run?
Answer: Its value is 1%.

Question: How did the “%Inh” value turn out when `Fc1ccc(Nc2nccc(-c3c(-c4ccc(Cl)cc4)nn4ncccc34)n2)cc1F` [GW829058] was run?
Answer: Its value is 3%.

Question: `c1ccc(-c2ccc3c(-c4ccnc(Nc5ccc6c(c5)OCCO6)n4)cnn3n2)cc1` [GW818941] was tested. Which “%Inh” value did it give?
Answer: Its value is 0%.

Question: Which “%Inh” value does the source give for `O=C(Nc1ccccc1)Nc1ccc(Oc2ccc3nccn3n2)cc1` here?
Answer: The value was 6%.

Question: How did the “%Inh” value turn out when `CN1c2ccc(-c3ccc(C(=O)NCCO)cc3)cc2-c2[nH]ncc2S1(=O)=O` was run?
Answer: Its value is 7%.

Question: How did the “%Inh” value turn out when `CSc1ccc(NC2=C(c3ccccc3Cl)C(=O)NC2=O)cc1` [SB-342411] was run?
Answer: The value was 0%.

Question: Which “%Inh” value does the source give for `CS(=O)(=O)CCNCc1nc(-c2ccc3ncnc(Nc4ccc(OCc5cccc(F)c5)c(Cl)c4)c3c2)cs1.Cl` [GW583340] here?
Answer: Its value is 0%.

Question: How did the “%Inh” value turn out when `Cl.c1ccc(Cn2ccc3cc(Nc4ncnc5ccccc45)ccc32)cc1` [GW275568] was run?
Answer: Its value is 0%.

Question: With `Nc1nccc2scc(-c3ccc4c(c3)CCN4C(=O)Cc3cc(F)ccc3F)c12` [GSK2587663] as the compound, how does the “%Inh” value read?
Answer: The value was 1%.

Question: For `Fc1cccc(COc2ccc(Nc3ncnc4sc(-c5ccc[nH]5)cc34)cc2Cl)c1` [GW707818], which “%Inh” value is on record?
Answer: Its value is 0%.

Question: `Clc1ccc(-c2cc(-c3c[nH]nc3-c3ccccn3)ccn2)cc1` [GW681251] was tested. Which “%Inh” value did it give?
Answer: The value was 1%.

Question: `Cc1cc(N2CCC(NS(=O)(=O)c3ccc(F)cc3)CC2)nc(Nc2cccc(C#N)c2)n1.O=C(O)C(F)(F)F` [GSK1653537] was tested. Which “%Inh” value did it give?
Answer: The value was 35%.

Question: For `Cl.c1ccc(Cn2ncc3cc(Nc4ncnc5ccccc45)ccc32)cc1` [GW273749], which “%Inh” value is on record?
Answer: Its value is 12%.

Question: Which “%Inh” value does the source give for `O=c1cc(N2CCOCC2)nc2n(Cc3cccc(Cl)c3)ccn12` [GSK2296823] here?
Answer: The value was 12%.

Question: How did the “%Inh” value turn out when `COc1ccc(NC(=O)c2ccc(-c3cc(-c4nnc(C)o4)ccc3C)cc2)cc1` [GW595885] was run?
Answer: The value was 5%.

Question: For `Cc1ccc(NC(=O)c2cccc(C#N)c2)cc1-c1ccc(C(=O)Nc2ccncc2)cc1` [GSK1398463], which “%Inh” value is on record?
Answer: Its value is 15%.

Question: For `FC(F)(F)c1ccc(-c2nn3ncccc3c2-c2ccnc(Nc3cccc(C(F)(F)F)c3)n2)cc1` [GW828205], which “%Inh” value is on record?
Answer: The value was 5%.

Question: With `CCn1c(-c2ccncc2)nc2cnccc21` [SB-735216] as the compound, how does the “%Inh” value read?
Answer: The value was 10%.

Question: How did the “%Inh” value turn out when `CC(C)(C)OC(=O)NC1CCCN(c2cc(-c3ccc4c(N)n[nH]c4c3)nc(N)n2)C1` (stereo not drawn) [GSK2286096] was run?
Answer: Its value is 0%.

Question: For `CNc1nccc(-c2c(-c3ccc(F)cc3)ncn2C2CCN(C)CC2)n1` [SB-222903], which “%Inh” value is on record?
Answer: Its value is 38%.

Question: For `CS(=O)(=O)CCNCc1ccc(-c2ccc3ncnc(Nc4ccc(OCc5ccccc5)c(Cl)c4)c3c2)o1.Cl` [GW574783], which “%Inh” value is on record?
Answer: The value was 20%.

Question: With `COc1cc2c(Nc3cccc(NC(=O)c4ccccc4)c3)ncnc2cc1OCCCN1CCOCC1` [GSK223810] as the compound, how does the “%Inh” value read?
Answer: The value was 63%.

Question: For `COc1ccc(NC(=O)Nc2ccc(C)c(-c3ccc(C(=O)Nc4ccncc4)cc3)c2)cc1` [GSK1398475], which “%Inh” value is on record?
Answer: The value was 3%.

Question: For `Oc1ccc2ncnc(Nc3ccc(OCc4ccccc4)cc3)c2c1` [GI262866], which “%Inh” value is on record?
Answer: The value was 0%.

Question: Which “%Inh” value does the source give for `Fc1ccc(-c2ncn(CCCNCc3ccccc3)c2-c2ccncc2)cc1` here?
Answer: Its value is 22%.

Question: For `FC(F)(F)c1ccc(-c2cc(-c3c[nH]nc3-c3ccccn3)ccn2)cc1` [GW599550], which “%Inh” value is on record?
Answer: Its value is 0%.
